In ChEMBL document CHEMBL3988442, “University of Dundee, Small-Polar-MMV Screening Library” (2021):
The campaign covered roughly 38,000 compounds. About 1,200 (3.2%) showed an effect of 50% or more. The median lay at about -58%. This excerpt belongs to a sample that is enriched for strong results.

tested on: Plasmodium falciparum; test: Calibr Malaria Delayed Death Assay SOP; format: functional, organism-based; design: scale not given: in the data most compounds retested in dose-response had high values; details: concentration 4.99e-06 (unit not given; other assays of the set use mol/L)

Row | Structure (SMILES) | Percent Effect
1 | Cc1csc(C2CCCCN2C(=O)CN(C)C2CC2)n1 (centres undefined) | -127%
2 | Cc1ccccc1C1(CNCc2cnc(N3CCOCC3)nc2)CC1 | 50.04%
3 | O=S(=O)(Cc1ccccc1F)NCCCN1CCCCC1 | 18.19%
4 | O=S(=O)(NCCN1CCCCC1Cn1cncn1)c1ccccc1 (centres undefined) | -173.3%
5 | Cc1nc(CN2CCCC2c2ccsc2)nc2ccccc12 (centres undefined) | 24.09%
6 | O=C(NCc1ccco1)[C@H]1CC[C@@H]2[C@@H](CCN2c2ncccn2)O1.O=C(O)C(F)(F)F | -5.9%
7 | Cc1ccoc1C(=O)N1CC[C@H]2[C@H](C[C@@H](CN3CCCC3)N2C)C1.O=C(O)C(F)(F)F.O=C(O)C(F)(F)F | -53.97%
8 | CCN(CC)C(=O)c1ccc(-n2ncc(C#N)c2N)cc1 | -24.17%
9 | COc1cccc(CNCc2cccc(Cl)c2)c1O | 84.59%
10 | Cc1nnc(C2CCN(C(=O)c3ccsc3)CC2)s1 | -17.33%
11 | Cc1ccc2c(c1)C(NC1CC1)CC21CCNCC1.Cl (centres undefined) | 82.38%
12 | CCN(C(=O)CN1CCCC1c1ccc(OC)cc1)c1ccccc1 (centres undefined) | 17.94%
13 | CNCc1nc(-c2ccc3c(c2)OCO3)c[nH]1.Cl.Cl | -83.48%
14 | Cc1nn(C)c(C)c1-c1ccnc(N(C)Cc2noc(C(C)C)n2)n1 | -30.97%
15 | CCNc1ncc(CN(CCN(C)C)Cc2ccc(C)s2)cn1 | 37.82%
16 | Cc1ccc2nc(CN3CCCCC3CCN3CCOCC3)cn2c1 (centres undefined) | 7.984%
17 | COc1cccc(-c2cc(C(=O)NCCCn3cnnc3)[nH]n2)c1 | -185.9%
18 | COc1ncccc1CN1C[C@@H]2OCCN(CCN(C)C)[C@@H]2C1.O=C(O)C(F)(F)F.O=C(O)C(F)(F)F.O=C(O)C(F)(F)F | -6.564%
19 | O=C(c1ccco1)N1CC(S(=O)(=O)c2ccc(Cl)cc2)C1 | -88.3%
20 | Cc1csc2c(N3CCC(Cn4cc(C(C)(C)O)nn4)CC3)ncnc12 | -16.92%
21 | CNC(=O)c1ccc2c(c1)C1(CCN(CC3CC3)CC1)C(=O)N2.O=C(O)C(F)(F)F | -45%
22 | COc1ccc(OC)c(Nc2nc3c(C)nn(C)c3c(=O)n2C)c1 | -88.36%
23 | CC(C)[C@H]1CN(C2Cc3ccccc3C2)C[C@@H]1NS(=O)(=O)N(C)C | 61.34%
24 | COCC(O)CNC(=O)c1cc(COc2ccc3c(c2)CCCC3)on1 (centres undefined) | -3.069%
25 | COc1ccc(CNCC(C)Oc2ccccn2)cc1Cl.Cl (centres undefined) | 13.86%
26 | O=C(Nc1cnn(COc2ccc(F)cc2Cl)c1)C1CC1 | 66.71%
27 | Cc1nc(CN2CCCCC2Cn2cncn2)nc2ccccc12 (centres undefined) | -55.02%
28 | O=C(O)CC1COCCN1Cc1ccccc1-c1ccccc1 (centres undefined) | -118%
29 | Cc1nc(C2CCCNC2)cc(N(C)CCc2ccccc2)n1 (centres undefined) | 52.76%
